In the library only some 7.9% were active in any assay of this set; here they are far more common.
Marburg entry inh: inhibitors of Marburg virus binding or cell entry; Marburg virus pseudotyped entry inhibition, cell reporter; Potency, µM (series often up to 37.8 µM), for the others: top-dose activity change, negative = inhibition, actives largely listed as inhibitors; hit rate 1.8% among 300,000; AID 540276; calls by dose curve; tested in HEK293 cells; also: potency is read from the fitted curve at half-maximal effect
HCV inh: blocks hepatitis C virus; Huh7.5.1 HCVcc-Cre infection, luciferase reporter, 44 h; hit rate 3.4% among 340,000; AID 651820; Potency, µM (series often up to 41.8 µM), for the others: at the top dose activity change, negative = inhibition, hits mostly inhibitors; active = well fitted inhibition curve with a large enough effect; inconclusive = small, poorly fitted or top-dose-only effect, or another doubt; inactive = no such curve, though single readings can be large or run the other way; also: potency is read from the fitted curve at half-maximal effect
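A cell-based infection assay in which seeded cells (1,000 per well) receive test compound after 4 h, are inoculated with HCVcc-Cre at approximately 0.5 moi, and are incubated 44 h before luminescence detection.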
Lassa entry inh: inhibitors of Lassa virus binding or cell entry; Lassa virus pseudotype entry inhibition, cell reporter; hit rate 1.2% among 300,000; Potency, µM (titrated, usually from 37.9 µM), inactives show top-dose activity change, negative = inhibition, most hits filed as inhibitors; calls by dose curve; tested in HEK293 cells; also: potency is read from the fitted curve at half-maximal effect; nearly all actives have a fitted effect of over 50% in size
HCMV inh: inhibitors of human cytomegalovirus | AID 1259415 | HFF cells, HCMV-luciferase reporter, 72 h; active compounds read low | activity change, negative = inhibition, % at 57.5 µM | hit rate 4.5% among 410,000; in the data active = activity change below about -60%; inconclusive = no clear call, values can overlap the other calls; inactive = above about -39%
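Screen run at 2 compound doses on HFFs infected with reporter HCMV, MOI 1 PFU/cell. Luciferase activity from cell lysates at 72 h post infection gave inhibition relative to buffer-only and Salinomycin wells.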
FMDV inh: antivirals against foot and mouth disease virus; AID 1159524; FMDV antiviral cell-based qHTS; Potency, µM (series often up to 57.9 µM), without a hit: at the top dose activity change, negative = inhibition, actives largely listed as inhibitors; hit rate 1.2% among 410,000; calls by dose curve; tested in HEK293T cells; also: read-out not given here; potency is read from the fitted curve at half-maximal effect; nearly all actives have a fitted effect of over 45% in size
Starred values were filed as active, the others as inactive; ? = inconclusive; nt = no result shown; [ ] = remark or other dose. % is scaled to controls: 0 for no effect and ±100 for the full control effect.

SMILES | Marburg entry inh | HCV inh | Lassa entry inh | HCMV inh | FMDV inh
O=C(Nc1ccc(Cl)cc1)c1ccc(S(=O)(=O)N2CCOCC2)cc1 | ? | -9% | -14%[46.1 µM] | -40 | 9%
CC(=O)N1c2ccc(S(=O)(=O)N3CCC(C(=O)Nc4cccc(C(F)(F)F)c4)CC3)cc2CC1C (stereo unspecified) | nt | 2.5µM* | nt | -89* | ?
CNCCc1cnc(CCC(c2ccccc2)c2ccccc2)[nH]1 | 5.8µM* | nt | ? | nt | nt
COc1ccc(Cl)cc1C(=O)NNC(=O)CNC(=O)c1ccco1 | nt | 5% | nt | -99* | -8%
CC(C)(C)c1csc(NC(=O)c2ccc(Cl)s2)n1 | ? | 8.9µM* | ? | ? | -40%
CN1CCN(S(=O)(=O)c2cccc(C(=O)N(C)Cc3cccs3)c2)CC1 | nt | 1% | nt | -14 | -3%
Cc1ccccc1C(=O)N1Cc2cnnn2-c2ccccc2C1C#N (stereo unspecified) | nt | -14%[8.37 µM] | nt | -22 | -14%
COc1ccc(Cn2cc(CN3CC(N4CCCC4)CS3(=O)=O)nn2)cc1 (stereo unspecified) | nt | nt | nt | -13 | -16%
CCC[C@H]1[C@@H](NS(=O)(=O)c2ccc(-c3ccccc3)cc2)CC[C@@]23CCCN2C(=O)CCC[C@@H]13 | nt | nt | nt | -6 | nt
CCCCCC(=O)N1c2ccccc2C(C)(c2ccccc2)CC1(C)C (stereo unspecified) | -26%[46.1 µM] | nt | ? | ? | -11%
CC(NC(=O)COC(=O)Cc1ccc(Cl)cc1)c1ccccc1 (stereo unspecified) | -19%[46.1 µM] | 24% | -3%[46.1 µM] | -3 | -3%
O=C(COc1ccccc1)N1CCN(c2nnc(-c3ccccc3)c3ccccc23)CC1 | ? | ? | -39% | ? | ?
COc1ccc(C)cc1NC(=S)NC(C)c1ccc(OC)c(OC)c1 (stereo unspecified) | nt | 11µM* | nt | ? | 24%
Cc1ccc(NC(=O)CSc2nnc(-c3ccco3)c(-c3ccco3)n2)cc1 | -16% | ? | 2.8µM* | 10 | -5%
c1nc(N2CCC3(CC2)OCCO3)c2c3c(sc2n1)CCCC3 | -29%[46.1 µM] | -25% | ? | ? | 0%
O=C(CCC(=O)N1CCSc2ccccc21)NCc1ccccc1Cl | -16%[46.1 µM] | nt | nt | -62* | -14%
C=CCN1CC[C@]23c4c5ccc(O)c4O[C@@H]2/C(=N/N=C2\CC[C@@]4(O)C6Cc7ccc(O)c8c7[C@@]4(CCN6CC=C)[C@@H]2O8)CC[C@@]3(O)C1C5 | 4.5µM* | nt | 16µM* | nt | nt
COc1ccc(-c2nc(CSCC(=O)NCc3ccc4c(c3)OCO4)c(C)o2)cc1OC | ? | ? | -4% | -7 | -25%
CCOC(=O)c1ccc(NS(=O)(=O)c2cc3c(cc2C)n(C)c(=O)c(=O)n3C)cc1 | nt | nt | 2%[46.1 µM] | -9 | -13%
Cc1cc(C)cc(N(C(=O)CNC(=O)c2ccco2)C(C(=O)NC2CCCC2)c2ccncc2)c1 (stereo unspecified) | 2%[46.1 µM] | 26% | ? | -67* | -14%
O=C(NC(=S)Nc1ccc(CN2CCOCC2)cc1)c1cc2ccccc2o1 | nt | -9% | nt | -70* | 9%
CCc1ccccc1NC(=O)Nc1cc(C(=O)NCc2ccccc2OC)ccc1N1CCCC1 | nt | nt | 28%[46.1 µM] | -3 | -5%
CCOc1ccc(/C=N/NC(=O)C2CC2)c(OCC)c1 | 7%[46.1 µM] | 4.5µM* | -23%[46.1 µM] | -28 | -12%
Cc1cc(NC(=O)Cn2cc([N+](=O)[O-])cn2)n(Cc2ccc(F)cc2)n1 | 1% | -3% | 14% | -14 | -24%
O=C(NNc1ccc([N+](=O)[O-])cc1[N+](=O)[O-])c1ccco1 | ? | -15% | ? | nt | 20µM*
SMILES | Marburg entry inh | HCV inh | Lassa entry inh | HCMV inh | FMDV inh
CCOc1ccc(S(=O)(=O)N2CCN(CC)CC2)cc1NC(=O)c1ccccc1F | -18%[46.1 µM] | -15% | 13%[46.1 µM] | -84* | 11%
Cn1c(=O)c2c(SCC(=O)N3CCc4ccccc43)nc(-c3cccc(F)c3)nc2n(C)c1=O | nt | nt | -1%[46.1 µM] | 27 | -7%
C[N+](C)(C)CCOC(=O)CBr | 6% | ? | -12% | -35 | -5%
COc1ccc(NC(=O)c2cc([N+](=O)[O-])ccc2NC(=O)CNCc2ccccn2)c(OC)c1 | 7%[46.1 µM] | ? | ? | 55 | -13%
CCOC(=O)c1c(NC(=O)CCN2CCOCC2)sc(C)c1-c1ccccc1 | ? | 25µM* | 3.2µM* | -30 | ?
CC(=O)Oc1ccc(C2C3=C(CC(C)(C)CC3=O)Nc3cc4c(cc32)OCCO4)cc1 (stereo unspecified) | nt | 16% | nt | -5 | -7%
Cc1cc(O)c2c(C)c(CC(=O)N3CCN(C(=O)C4COc5ccccc5O4)CC3)c(=O)oc2c1 (stereo unspecified) | nt | ? | nt | -22 | -16%
